Measured values from PMC4336329 (PLoS ONE, 2015).
Screen size: about 310,000 compounds; about 14,000 (4.5%) showed an effect of 50% or more. Effects have a minus sign here. Shown is part of a subset that was picked to be rich in strong results.

Biological target: human ether-à-go-go-related gene (hERG) potassium channel (human, UniProt Q12809)
Experiment: primary screen, population patch clamp on CHO cells stably expressing hERG; higher = less effect of the substance
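Further: peak tail current of the secondary pulse compared with the same well before compound.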

Sequence of human ether-à-go-go-related gene (hERG) potassium channel (Q12809 whole entry, looked up): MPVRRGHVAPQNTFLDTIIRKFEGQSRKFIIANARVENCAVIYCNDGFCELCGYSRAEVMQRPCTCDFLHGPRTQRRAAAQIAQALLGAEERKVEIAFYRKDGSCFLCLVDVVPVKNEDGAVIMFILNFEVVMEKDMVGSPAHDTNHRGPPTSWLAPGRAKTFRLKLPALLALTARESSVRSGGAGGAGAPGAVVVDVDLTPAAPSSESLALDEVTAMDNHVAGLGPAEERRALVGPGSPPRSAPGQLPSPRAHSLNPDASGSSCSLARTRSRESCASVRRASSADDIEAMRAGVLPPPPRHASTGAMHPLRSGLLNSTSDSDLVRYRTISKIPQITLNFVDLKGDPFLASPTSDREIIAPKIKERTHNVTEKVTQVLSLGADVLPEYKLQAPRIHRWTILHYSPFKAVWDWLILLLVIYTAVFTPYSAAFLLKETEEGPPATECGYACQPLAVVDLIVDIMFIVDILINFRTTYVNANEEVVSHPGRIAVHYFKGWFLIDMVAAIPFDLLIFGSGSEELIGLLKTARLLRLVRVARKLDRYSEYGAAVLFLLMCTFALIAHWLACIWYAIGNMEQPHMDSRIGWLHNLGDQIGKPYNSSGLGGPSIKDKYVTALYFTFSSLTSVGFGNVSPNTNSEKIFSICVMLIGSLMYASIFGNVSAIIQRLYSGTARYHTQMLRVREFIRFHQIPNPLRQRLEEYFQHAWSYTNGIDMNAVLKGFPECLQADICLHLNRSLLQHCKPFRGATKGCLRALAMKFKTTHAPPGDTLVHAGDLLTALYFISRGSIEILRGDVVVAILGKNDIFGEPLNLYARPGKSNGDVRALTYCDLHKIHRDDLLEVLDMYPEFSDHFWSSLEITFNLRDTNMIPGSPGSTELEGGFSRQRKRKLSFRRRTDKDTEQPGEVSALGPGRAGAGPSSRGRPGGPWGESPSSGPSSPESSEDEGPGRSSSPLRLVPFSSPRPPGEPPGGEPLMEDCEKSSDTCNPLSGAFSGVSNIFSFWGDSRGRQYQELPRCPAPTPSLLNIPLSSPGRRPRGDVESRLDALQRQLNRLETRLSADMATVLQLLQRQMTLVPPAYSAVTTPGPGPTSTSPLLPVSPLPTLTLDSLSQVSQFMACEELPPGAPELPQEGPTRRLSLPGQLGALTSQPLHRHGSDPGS

| Structure (SMILES) | hERG current change (%, negative = inhibition) at 10uM |
| --- | --- |
| CN(C)CCCOc1cccc(Oc2ccccc2)c1.O=C(O)C(=O)O | -34.5% |
| COc1ccc(CSc2nc3ccccc3c(=O)[nH]2)cc1F | 36.6% |
| O=c1c2ccc(Cl)cc2[nH]c(=S)n1CCCN1CCOCC1 | -22.6% |
| Cc1c(/C=N/NC(N)=O)c2ccccn2c1C(=O)c1ccc(F)cc1 | -5.23% |
| CCCN(CCC)CC(O)Cn1cc(/C=C/C(=O)c2cccs2)c2ccccc21 (stereo not shown) | -30.7% |
| COc1cc(C(=O)N2CCN(C/C=C/c3ccccc3)CC2)cc(OC)c1OC | -35% |
| COC(=O)c1cc(S(=O)(=O)NCC2CCN(Cc3ccc(C)cc3)CC2)cn1C | -52% |
| Cc1ccc(-c2csc(N3CCN(CCCn4c(-c5ccncc5)nc5ccccc54)CC3)n2)cc1 | -32.4% |
| CCC(=O)NC(c1cc(Cl)c2ccccc2c1O)C1CC1 (stereo not shown) | 14.5% |
| COc1ccc(C2=NN(C(=O)COC(=O)c3ccc(NC(=O)CC#N)cc3)C(c3ccco3)C2)cc1 (stereo not shown) | 5.24% |
| O=C(Nc1ccccc1O)c1ccc(C(=O)c2ccccc2)o1 | 11.2% |
| CC(C(=O)N1CCc2ccccc21)N1CCN(S(=O)(=O)c2cccs2)CC1 (stereo not shown) | -28.8% |
| COC(=O)c1cc(S(=O)(=O)NCC2CCN(Cc3ccc(F)cc3)CC2)cn1C | -19.6% |
| O=C(CCSc1ccccc1)Nc1ncccn1 | 14.9% |
| N=c1c(C(=O)NCc2ccco2)cc2c(=O)n3ccccc3nc2n1Cc1ccccc1 | -79.3% |
| O=C(Nn1cnnc1)c1ccc(Cl)cc1 | 17.7% |
| Cc1ccc(S(=O)(=O)Nc2ccc3[nH]ccc3c2)cc1 | -9.71% |
| O=C(C1COc2ccccc2O1)N1CCN(Cc2ccccc2)CC1 (stereo not shown) | -7.63% |
| C=CCN1C(=O)C(C)(C)Nc2ccccc21 | 6.7% |
| C=CCNCCCCOc1ccc(OCc2ccccc2)cc1.O=C(O)C(=O)O | -42.1% |
| C[C@H](NC(=O)c1nc[nH]c1C(=O)N[C@@H](Cc1ccccc1)C(=O)OCc1ccccc1)C(=O)OCc1ccccc1 | 8.42% |
| CC(C)C(=O)Nc1ccc(Cc2ccc(NC(=O)C(C)C)c(O)c2)cc1O | -23% |
| Br.O=C(CN1C2=NCCN2c2ccccc21)c1ccc(Br)s1 | -64.5% |
| CC(CN1C(C)CCCC1C)OC(=O)c1ccc(Cl)cc1Cl (stereo not shown) | -51.7% |
| Clc1ccc(CSc2nnc3c(n2)[nH]c2ccccc23)cc1 | -1.62% |
